This is an account of results in PubChem BioAssay (EPA / NIEHS).

Read-out in assay [1]: Human Leukocyte Antigen - DR isotype (HLADR), HLA-DRA (gene 3122)
Briefly: BSK_3C_HLADR: BioMAP Diversity Plus: 3C Assay for Human Leukocyte Antigen - DR isotype (HLADR) Biomarker Activity (AID 2283019).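 As to outcome: ELISA of cell-surface HLA-DR on HUVEC 24 h after dosing.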 Conditions: primary human endothelial cells (HUVEC); actives raise or lower the signal. In outline:
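Endothelial cells from human umbilical vein are treated with test chemical; after 24 h, HLA-DR levels are measured by ELISA. Data are fitted in both directions using DMSO as the baseline.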

Read-out in assay [2]: Interleukin-8 (IL8), CXCL8 (gene 3576)
Briefly: BSK_3C_IL8: BioMAP Diversity Plus: 3C Assay for Interleukin-8 (IL8) Biomarker Activity (AID 2283020). Conditions: primary human endothelial cells (HUVEC); actives raise or lower the signal. A digest of the protocol:
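Endothelial primary cells of human umbilical vein origin are dosed with chemical; after 24 h the IL-8 biomarker is measured by ELISA, and concentration–response is fitted in both directions versus DMSO.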

Read-out in assay [3]: Monokine induced gamma interferon (MIG), CXCL9 (gene 4283)
Description: BSK_3C_MIG: BioMAP Diversity Plus: 3C Assay for Monokine induced gamma interferon (MIG) Biomarker Activity (AID 2283021).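 As to AC50: MIG protein level measured by immunoassay in the treated endothelial cultures.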 Conditions: primary human endothelial cells (HUVEC); actives raise or lower the signal. In outline: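 Endothelial primary cells (human umbilical vein) are dosed with test chemical in the 3C system. MIG levels are measured by ELISA at 24 h and fitted in both directions relative to DMSO.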

The target in assay [4] is human Vitamin D Receptor (VDR), VDR (gene 7421) (UniProt P11473). Briefly: ATG_VDR_TRANS: Attagene TRANS-FACTORIAL HepG2 Assay for human Vitamin D Receptor (VDR) (AID 2283022; active = hit-call score of the fitted dose curve at least 0.9, where 1 is the maximum). In outline:
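Fluorescence of labelled reporter cDNA fragments, resolved by capillary electrophoresis, gives mRNA induction after 24 h treatment of HepG2 cells carrying transfected Gal4-fusion reporter units. Activity is fitted in the positive direction with DMSO as baseline.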

The nature of assay [5]: BSK_3C_SRB: Viability Assessment in the BioMAP Diversity Plus: 3C Assay (AID 2283023).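 Also: fitted both ways against DMSO so a hit may be signal rise or drop.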 Conditions: primary human endothelial cells (HUVEC). A digest of the protocol:
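Cells were dosed with chemical, cultured 24 h, fixed with 10% TCA, stained with 0.1% SRB and read at 560 nm. Human umbilical vein endothelium was used; DMSO served as negative control and baseline.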

Read-out in assay [6]: Matrix Metallopeptidase 1 (MMP1), MMP1 (gene 4312)
Description: BSK_BE3C_MMP1: BioMAP Diversity Plus: BE3C Assay for Matrix Metallopeptidase 1 (MMP1) Biomarker Activity (AID 2283024). Conditions: primary human bronchial epithelial cells; actives raise or lower the signal. A digest of the protocol:
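MMP1 signal, measured by ELISA after a 24 h chemical exposure of human primary bronchial epithelial cells, is analysed with bidirectional fitting using DMSO as negative control.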

A short description of assay [7]: BSK_3C_Vis: BioMAP Diversity Plus: 3C Assay for Morphology Visualization (AID 2283025).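 Also: fitted both ways so gain or loss versus DMSO counts.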 Conditions: primary human endothelial cells (HUVEC). A digest of the protocol: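 Morphology read by light microscopy serves as a background control for the multiplexed 3C assay in human umbilical vein endothelial cells, taken 24 h after dosing, with DMSO as the negative control and bidirectional curve fitting.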

Read-out in assay [8]: Pselectin, SELP (gene 6403)
Description: BSK_4H_Pselectin: BioMAP Diversity Plus: 4H Assay for Pselectin Biomarker Activity (AID 2283026). Conditions: primary human endothelial cells (HUVEC); actives raise or lower the signal. A digest of the protocol: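 Endothelial primary cells (human umbilical vein) are dosed, incubated 24 h, and assayed for surface P-selectin by ELISA; responses in either direction are fitted relative to the DMSO negative control.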

Assay [9] is described as follows: BSK_4H_SRB: Viability Assessment in the BioMAP Diversity Plus: 4H Assay (AID 2283027).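 Also: cells exposed to compound for 24 h before staining.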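 As to AC50: curves fitted both ways versus DMSO so AC50 may be loss or gain.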 Conditions: primary human endothelial cells (HUVEC). A digest of the protocol: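 HUVEC, 24 h post-dose; 10% TCA fix, 0.1% SRB stain, A560 nm. Total protein = overt cytotoxicity, parallel to biomarker read. Bidirectional fit vs DMSO baseline.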
The nature of assay [10]: BSK_BE3C_SRB: Viability Assessment in the BioMAP Diversity Plus: BE3C Assay (AID 2283028). Conditions: primary human bronchial epithelial cells. In outline:
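Overt cytotoxicity was assessed as total protein in confluent human primary bronchial epithelial cultures 24 h after chemical addition, using 0.1% sulforhodamine B staining read at 560 nm.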

Read-out in assay [11]: Thrombomodulin, THBD (gene 7056)
Description: BSK_3C_Thrombomodulin: BioMAP Diversity Plus: 3C Assay for Thrombomodulin Biomarker Activity (AID 2283029). Conditions: primary human endothelial cells (HUVEC); actives raise or lower the signal. A digest of the protocol:
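Endothelial cells from umbilical vein are dosed with test chemical and incubated 24 h. Thrombomodulin is then quantified by ELISA, with DMSO serving as negative control and activity baseline.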

Read-out in assay [12]: Vascular endothelial growth factor receptor 2 (Homo sapiens) (UniProt P35968)
Description: BSK_4H_VEGFRII: BioMAP Diversity Plus: 4H Assay for Vascular endothelial growth factor receptor 2 (VEGFR2) Biomarker Activity (AID 2283031).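 Also: cell-surface VEGFR2 protein level quantified by ELISA.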 Conditions: primary human endothelial cells (HUVEC); actives raise or lower the signal. In outline:
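VEGFRII levels on human vascular endothelial primary cells were determined by ELISA at 24 hours post-dosing, with gain- or loss-of-signal fitted against DMSO controls.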

Read-out in assay [13]: Human Leukocyte Antigen - DR isotype (HLADR), HLA-DRA (gene 3122)
Briefly: BSK_BE3C_HLADR: BioMAP Diversity Plus: BE3C Assay for Human Leukocyte Antigen - DR isotype (HLADR) Biomarker Activity (AID 2283032). Conditions: primary human bronchial epithelial cells; actives raise or lower the signal. A digest of the protocol: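 Chemicals are dosed onto BE3C bronchial epithelial cultures of human origin and left 24 h. HLA-DR is then measured by ELISA, and the endpoint is fitted in both directions using DMSO as the activity baseline.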

Read-out in assay [14]: Vascular cell adhesion molecule 1 (VCAM1), VCAM1 (gene 7412)
Description: BSK_4H_VCAM1: BioMAP Diversity Plus: 4H Assay for Vascular cell adhesion molecule 1 (VCAM1) Biomarker Activity (AID 2283033).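 As to outcome: cell-surface VCAM-1 protein measured by ELISA.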 Conditions: primary human endothelial cells (HUVEC); actives raise or lower the signal. In outline: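 Chemicals are added to primary human umbilical vein endothelial cells. After 24 h, VCAM-1 levels are measured by ELISA. Values come from bidirectional fitting referenced to DMSO.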

Read-out in assay [15]: Interferon-gamma inducible Protein 10 (IP10), CXCL10 (gene 3627)
Description: BSK_BE3C_IP10: BioMAP Diversity Plus: BE3C Assay for Interferon-gamma inducible Protein 10 (IP10) Biomarker Activity (AID 2283034). Conditions: primary human bronchial epithelial cells; actives raise or lower the signal. A digest of the protocol: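 IP-10 quantified by ELISA serves as the endpoint. Cells: primary human bronchial epithelium, read 24 h after compound addition. Activity is derived by bidirectional fitting with DMSO as negative control.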

Read-out in assay [16]: Transforming growth factor beta 1 (TGFb1), TGFB1 (gene 7040)
Briefly: BSK_BE3C_TGFb1: BioMAP Diversity Plus: BE3C Assay for Transforming growth factor beta 1 (TGFb1) Biomarker Activity (AID 2283036;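 as to outcome: TGF-b1 protein level measured by ELISA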). Conditions: primary human bronchial epithelial cells; actives raise or lower the signal. A digest of the protocol: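 Bronchial epithelial primary cells are treated with test chemical, then TGF-b1 is quantified by ELISA after 24 hours. Values derive from bidirectional fitting against DMSO, with cytotoxicity checked by SRB staining in parallel cultures.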

Read-out in assay [17]: Urokinase-type plasminogen activator receptor (uPAR), PLAUR (gene 5329)
Briefly: BSK_4H_uPAR: BioMAP Diversity Plus: 4H Assay for Urokinase-type plasminogen activator receptor (uPAR) Biomarker Activity (AID 2283030). Conditions: primary human endothelial cells (HUVEC); actives raise or lower the signal. In outline:
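Chemicals are dosed onto human vascular endothelial primary cells (umbilical vein). After 24 h, uPAR is read by ELISA. Gain or loss of signal is fitted relative to DMSO.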

Read-out in assay [18]: Monokine induced gamma interferon (MIG), CXCL9 (gene 4283)
Briefly: BSK_BE3C_MIG: BioMAP Diversity Plus: BE3C Assay for Monokine induced gamma interferon (MIG) Biomarker Activity (AID 2283035).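 Also: MIG protein measured by ELISA in BE3C cultures after 24 h of dosing.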 Conditions: primary human bronchial epithelial cells; actives raise or lower the signal. A digest of the protocol:
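Dose cells (human primary bronchial epithelial), incubate 24 h, quantify MIG by ELISA, then fit concentration–response in both directions relative to DMSO control.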

Read-out in assay [19]: Plasminogen activator inhibitor-1 (PAI1), SERPINE1 (gene 5054)
Description: BSK_BE3C_PAI1: BioMAP Diversity Plus: BE3C Assay for Plasminogen activator inhibitor-1 (PAI1) Biomarker Activity (AID 2283037). Conditions: primary human bronchial epithelial cells; actives raise or lower the signal. A digest of the protocol:
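Values derive from bidirectional fitting against DMSO baseline of PAI-1 levels, measured by ELISA in human bronchial epithelial cells 24 h after compound addition.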

Read-out in assay [20]: urokinase plasminogen activator (uPA), PLAU (gene 5328)
Briefly: BSK_BE3C_uPA: BioMAP Diversity Plus: BE3C Assay for urokinase plasminogen activator (uPA) Biomarker Activity (AID 2283038).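 Also: uPA protein level quantified by ELISA in cell cultures; uPA read one day after compound addition.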 Conditions: primary human bronchial epithelial cells; actives raise or lower the signal. In outline:
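Measured by ELISA: uPA from human primary bronchial epithelial cells 24 h after chemical treatment. Values derive from bidirectional curve fitting with DMSO serving as negative control. Total protein by SRB staining in parallel wells flagged overt cytotoxicity.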

Inconclusive results are not listed. Calls of active or inactive are those of the source. The calls were made as follows, unless noted: active = hit-call score of the fitted dose curve at least 0.9, where 1 is the maximum; inactive = score below 0.9.

human Vitamin D Receptor (VDR), VDR (gene 7421), sequence (P11473 whole entry, looked up, the tested form may be a part): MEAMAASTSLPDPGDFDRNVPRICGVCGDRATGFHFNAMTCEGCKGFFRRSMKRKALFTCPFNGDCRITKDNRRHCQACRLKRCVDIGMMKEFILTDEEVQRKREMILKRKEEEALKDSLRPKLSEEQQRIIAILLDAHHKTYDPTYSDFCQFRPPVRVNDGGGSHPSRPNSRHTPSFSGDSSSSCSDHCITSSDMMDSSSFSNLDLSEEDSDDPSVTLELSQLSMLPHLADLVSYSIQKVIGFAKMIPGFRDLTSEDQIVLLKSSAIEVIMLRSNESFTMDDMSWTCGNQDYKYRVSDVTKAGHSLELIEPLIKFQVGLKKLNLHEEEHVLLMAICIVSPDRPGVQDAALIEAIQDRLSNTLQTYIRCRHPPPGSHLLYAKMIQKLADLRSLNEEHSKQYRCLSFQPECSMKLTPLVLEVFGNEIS

One may read the AC50 as the midpoint of the concentration-response curve, whichever way the signal moves. For `CCCCCCC(C)OC(=O)COc1nc(F)c(Cl)c(N)c1Cl` (stereo not drawn), the half-maximal activity concentration (AC50) in [1] was 31.6 µM (active); in assay [2], 36.5 µM (active); in assay [3] it was 37.7 µM (active); in [5], 30.1 µM (active); in [7], 29.4 µM (active); in assay [8] it was 30.8 µM (active). For the same molecule, the AC50 was 34.5 µM (active) in assay [9], 31.9 µM (active) in [12] and 39 µM (active) in assay [14]. In addition, the call in assay [4], in [6], in [10], in assay [11], in assay [13] and in assay [15] was inactive. For the same molecule, the result in [16] was inactive.

Regarding `C[C@]12CC[C@@H]3c4ccc(O)cc4C[C@@H](CCCCCCCCCS(=O)CCCC(F)(F)C(F)(F)F)[C@H]3[C@@H]1CC[C@@H]2O` (stereo partly drawn), the outcome in assay [1], in [2], in [3], in assay [4], in assay [7] and in [8] was inactive. Besides, the outcome in assay [9], in assay [10], in assay [11], in assay [13], in assay [14] and in [15] was inactive. For the same molecule, the outcome in [16] was inactive. Further, the values for the AC50 in assay [5], in [6] and in assay [17] were 3.51 µM (active), 0.907 µM (active) and 12.4 µM (active), respectively.

In the case of `COC(=O)c1ccccc1S(=O)(=O)NC(=O)Nc1nc(OC(F)F)cc(OC(F)F)n1`, the result in assay [1], in assay [2], in assay [3], in assay [4], in assay [5] and in [6] was inactive. For the same molecule, the result in [7], in assay [8], in assay [9], in assay [10], in assay [11] and in assay [17] was inactive. The result in assay [13], in [14], in [15], in [18], in assay [16] and in assay [19] was inactive.

On to `c1ccc(Nc2ccccc2)cc1`, for which the concentration at half-maximal activity (AC50) in assay [1] is 13.5 µM (active); in assay [16], 3.97 µM (active). For the same molecule, the outcome in [2], in assay [3], in assay [4], in [5], in assay [6] and in assay [7] was inactive. For the same molecule, the result in assay [8], in assay [9], in [10], in [11], in assay [17] and in assay [13] was inactive. The result in assay [14], in assay [15], in assay [18], in assay [19] and in assay [20] was inactive.

Take `CCCOC(=O)NCCCN(C)C`: the result in assay [1], in assay [2], in assay [3], in assay [4], in assay [5] and in assay [6] was inactive. For the same molecule, the outcome in assay [7], in assay [8], in [9], in assay [10], in assay [11] and in assay [14] was inactive. Moreover, the outcome in [15], in [16] and in assay [19] was inactive. Also, the AC50 in [13] is 4.29 µM (active).

In the case of `O=C(c1ccccc1)C1CCCCC1`, the result in assay [1], in assay [2], in assay [3], in assay [4], in [5] and in assay [6] was inactive. The outcome in assay [7], in assay [8], in assay [9], in assay [10], in [11] and in assay [13] was inactive. For the same molecule, the outcome in assay [14], in assay [15], in [16] and in assay [19] was inactive.

Regarding `COc1c(Cl)ccc(Cl)c1C(=O)O`, the outcome in assay [1], in assay [2], in assay [3], in [4], in assay [5] and in assay [6] was inactive. In addition, the result in assay [7], in assay [8], in [9], in [10], in assay [11] and in [17] was inactive. Also, the result in assay [13], in [14], in [15], in assay [16] and in assay [19] was inactive.
